Bioassay records (PubChem BioAssay)
Compounds with a hit are over-represented: about 1.9% of the library has one in this group of screens.
DSG3 Ab inh – inhibitors of pemphigus antibody binding to human desmoglein-3 | P32926 | DSG3-coupled beads, scFv-anti-DSG3-GFP binding, flow cytometry; stronger effect = lower value | binding (percent of control), % at 10 µM | 0.48% of 310,000 active;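 active means binding more than 3 SD below its plate's average and above zero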;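 further: hits lower antibody fragment binding to DSG3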
ATG4B inh – ATG4B (human) cysteine protease inhibition; Q9Y4P1; ATG4B cleavage of LC3-PLA2, NBD-HPC fluorescence, 1 h; inhibition, % at 8.33 µM; 0.51% of 340,000 active; AID 504462; in the data active means inhibition above about 40%
Vif imaging – HIV Vif inhibition. inhibition, % at 7.49 µM. 0.35% of 340,000 active. HEK293T cells, Vif self-association by quenched fluorescence, imaging, 24 h. AID 602346; in the data active means inhibition above about 50%, passing the limit was not always enough
Glyco luc inh – blocks N-linked glycosylation in D54 reporter cells. D54 ERlucT glycosylation luciferase reporter, 24 h; percent of 100 nM tunicamycin response. reporter increase, % at 12.5 µM. 0.23% of 360,000 active. AID 588692;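 active means mean luciferase reporter signal, scaled so untreated is 0 and the glycosylation-blocking control 100, at or above a set limit in every replicate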;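 further: luciferase carries N-glycosylation sites so blocking glycosylation raises the light; 0% = median of neutral control wells and 100% = median of 100 nM tunicamycin wells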
CaV13 ICDI inh – Primary screen for inhibitors of IQ motif and Ca2+-dependent inactivation inhibitor domain binding in CACNA1D, Förster resonance energy transfer in living cells, …. HEK cells, CFP/YFP FRET ICDI-IQ, plate reader, 10 min; percent FRET-ratio fall versus neutral wells. inhibition, % at 12.3 µM. 0.098% of 340,000 active. AID 743397;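 active means mean replicate inhibition of at least 30% and at least 1% of replicates passing that level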;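 further: 0% = median of the neutral control wells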
NSD2 HMT inh – inhibitors of human histone methyltransferase NSD2 | 0.54% of 310,000 active | NSD2 peptide methylation, AlphaScreen, 120 min | inhibition, % at 12.5 µM; in the data active means inhibition above about 50%
Target sequence (O96028 whole entry, looked up): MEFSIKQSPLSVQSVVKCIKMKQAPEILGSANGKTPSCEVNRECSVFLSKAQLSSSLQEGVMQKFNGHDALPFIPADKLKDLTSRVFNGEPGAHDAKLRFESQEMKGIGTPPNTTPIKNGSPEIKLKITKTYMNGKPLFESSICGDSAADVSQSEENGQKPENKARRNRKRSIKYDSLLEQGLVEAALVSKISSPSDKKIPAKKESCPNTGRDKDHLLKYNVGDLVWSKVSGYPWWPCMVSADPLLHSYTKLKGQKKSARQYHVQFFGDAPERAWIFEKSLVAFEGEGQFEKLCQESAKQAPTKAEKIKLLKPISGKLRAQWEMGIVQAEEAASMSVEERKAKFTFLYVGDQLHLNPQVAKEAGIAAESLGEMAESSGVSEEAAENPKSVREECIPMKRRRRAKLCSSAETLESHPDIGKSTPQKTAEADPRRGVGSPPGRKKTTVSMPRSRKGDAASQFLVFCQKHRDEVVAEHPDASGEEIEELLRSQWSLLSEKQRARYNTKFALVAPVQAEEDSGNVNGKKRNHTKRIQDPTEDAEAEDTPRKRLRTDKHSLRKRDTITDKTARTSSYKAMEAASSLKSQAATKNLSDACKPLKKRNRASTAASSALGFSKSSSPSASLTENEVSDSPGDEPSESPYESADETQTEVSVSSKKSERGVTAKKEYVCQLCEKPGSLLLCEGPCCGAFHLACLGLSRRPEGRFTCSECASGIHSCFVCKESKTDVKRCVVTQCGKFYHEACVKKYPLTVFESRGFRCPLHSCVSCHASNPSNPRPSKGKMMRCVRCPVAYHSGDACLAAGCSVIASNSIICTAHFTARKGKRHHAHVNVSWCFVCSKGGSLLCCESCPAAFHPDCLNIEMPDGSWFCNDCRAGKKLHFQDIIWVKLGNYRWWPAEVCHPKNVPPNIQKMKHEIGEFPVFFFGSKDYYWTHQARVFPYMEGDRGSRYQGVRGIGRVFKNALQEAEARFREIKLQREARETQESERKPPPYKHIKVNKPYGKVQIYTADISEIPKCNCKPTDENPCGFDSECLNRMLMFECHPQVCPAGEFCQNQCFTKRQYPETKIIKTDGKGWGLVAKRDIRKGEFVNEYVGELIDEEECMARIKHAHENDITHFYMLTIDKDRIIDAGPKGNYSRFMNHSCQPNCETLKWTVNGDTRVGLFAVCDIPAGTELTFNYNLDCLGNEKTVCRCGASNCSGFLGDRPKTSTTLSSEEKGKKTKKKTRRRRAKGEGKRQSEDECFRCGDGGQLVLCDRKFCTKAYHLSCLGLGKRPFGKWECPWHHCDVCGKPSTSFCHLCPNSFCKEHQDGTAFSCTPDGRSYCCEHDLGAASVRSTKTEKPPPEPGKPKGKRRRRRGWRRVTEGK
Alpha artifact – counter-screen for NSD2 inhibitors: AlphaScreen artifacts | 9.4% of 1,500 active | AID 1053174 | AC35, µM (top dose mostly 10 µM), for the others: at the top dose activity change, negative = signal loss | shares compounds with NSD2 HMT inh | AlphaScreen artifact counterscreen, preloaded methylated H4 peptide; call rule not given here
Active calls of the source: *; · = no result shown.

SMILES	DSG3 Ab inh	ATG4B inh	Vif imaging	Glyco luc inh	CaV13 ICDI inh	NSD2 HMT inh	Alpha artifact
O=C1C=C(NCc2ccccc2)c2ccccc2C1=O	99.4	39.8	-3.2	-16.2	-4.5	140.3*	-1.9%
Clc1cccc(N2CCN(CCCN3CCN(c4ccccc4)CC3)CC2)c1	97.6	-10.6	5.8	-0.7	-6.7	52.5*	-16.7%
O=C1CC(C(=O)N2CCc3ccccc32)CN1c1ccccc1 (stereo not drawn)	·	-3.7	17.5	3.1	-7.1	80.2*	-1.7%
COc1cc(OC)nc(NC2OC(=O)c3ccccc32)n1 (stereo not drawn)	106.3	-6.0	6.7	2.2	-3.9	104.1*	3.8%
O=C(CSCc1c(Cl)cccc1Cl)Nc1cccnc1	96.3	-1.8	-7.6	-2.7	7.8	-3.0	·
Cn1c(N2CCCC2)nc2c1c(=O)n(Cc1ccc(Cl)cc1)c(=O)n2C	107.0	-17.1	-0.5	1.0	·	105.2*	-5.3%
Cc1cccc2c(N)c3c(nc12)CCCC3 (tested in a mixture with another compound)	103.2	-1.1	-0.3	10.5	0.7	1.4	·
N#Cc1cc2ccc(N3CCOCC3)cc2cc1C#N	78.5	-21.4	-2.3	17.3	-5.8	119.6*	3.6%
COc1ccc(C(=O)NCCNC(=O)c2ccc(C)nc2)cc1	114.7	-4.7	-6.0	-0.2	-6.8	-6.4	·
COc1cc2c(cc1OC)C(=O)C(c1ccc3c(c1)OCO3)CC2 (stereo not drawn)	104.7	·	-2.6	-0.5	-7.6	-0.9	·
CC1CCCCN1S(=O)(=O)c1ccc(C(=O)Nc2nnc(C3CC3)o2)cc1 (stereo not drawn)	·	-7.6	-5.4	2.0	-4.0	0.8	·
CCN(CC)CCC(=O)c1ccc(F)cc1	99.9	-8.0	20.3	1.6	3.7	59.5*	-0.2%
O=C(/C=C/c1ccc([N+](=O)[O-])s1)N1CCCC1	94.0	-9.3	3.2	17.8	-3.4	2.9	·
CC(C)Oc1ccc(C2CC(=O)N(c3ccccc3)C2=O)cc1 (stereo not drawn)	98.8	-5.1	2.6	-1.0	-0.2	-1.0	·
COC1=C(Br)C(=O)c2nc(C)ccc2C1=O	98.1	·	7.9	5.0	-5.7	185.6*	-7.7%
Cc1cccc(S(=O)(=O)Nc2cccc3c2C(=O)c2ccccc2-3)c1	94.2	-11.8	-13.9	-1.1	-7.0	15.3	·
CC(=O)C1=C(O)C(=O)N(CCc2c[nH]c3ccccc23)C1c1ccco1 (stereo not drawn)	·	-5.6	·	2.1	·	60.8*	3.5%
O=C(N/N=C/c1ccc(OCc2ccccc2)cc1)c1ccncc1	101.8	-15.9	-9.3	-1.9	-3.1	-2.6	·
NC1=CC(=O)C(=O)c2ccccc21	93.3	-12.1	18.5	-8.3	-6.4	100.3*	-0.7%
Cc1cc(OCC(=O)Nc2ccccc2N2CCCCC2)ccc1C(C)C	100.2	1.4	-9.3	-14.7	-5.9	77.1*	-0.9%
CC1CN(Cc2nc3c(c(=O)n(C)c(=O)n3C)n2CCCc2ccccc2)CC(C)O1 (stereo not drawn)	·	-0.6	16.8	-1.7	·	109.0*	0.3%
O=C(O)CC1S/C(=N/N=C/c2ccc(-c3ccc(Cl)cc3[N+](=O)[O-])o2)NC1=O (stereo not drawn)	97.9	13.4	-6.9	4.3	-3.7	60.4*	-7.8%
COc1ccc(C(=O)N/C(=C/c2cccs2)C(=O)NC(C)(C)C)cc1OC	100.1	-7.1	0.0	1.0	-4.2	2.6	·
CCOC(=O)[C@]12CCC=C1N(Cc1cccc3ccccc13)C(=O)[C@H](CC(=O)N1CCCCC1)C2	·	·	·	·	-1.7	·	·
CSc1ncccc1C(=O)OCC(=O)N1CC2(C)CC1CC(C)(C)C2 (stereo not drawn)	94.8	-6.9	-0.5	2.2	-9.1	53.1*	-5.0%
CCCCC(=O)Nc1ccccc1N1CCN(c2ccccc2)CC1	101.2	2.5	-1.9	1.0	-6.2	21.8	·
Cc1cccn2c(=O)c(/C=C(\C#N)C(N)=O)c(N3CCN(c4ccccc4)CC3)nc12	102.6	1.6	-1.5	-2.4	-2.4	11.6	·
